The panel holds about 79,000 compounds, 15% with a hit somewhere; the sample as a whole holds those more often. The source made the active and inactive calls. Rule as the data show it: active = growth inhibition above about 70%; inactive = the rest.
Assays:
[1] = NCI Yeast Anticancer Drug Screen. Data for the rad50 strain (AID 155);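 also: 0% = growth of vehicle-only cultures of the same strain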; conditions: S. cerevisiae rad50 strain growth inhibition; at 50.0 µM; active compounds read high
In short: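 Vehicle-treated cultures provide the reference for the growth inhibition reported for compound-exposed, repair-deficient yeast.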

[2] = NCI Yeast Anticancer Drug Screen. Data for the mec2-1 strain (AID 157); conditions: S. cerevisiae mec2-1 strain, at 50.0 µM, active compounds read high
In short: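 Each compound was tested on mec2-1 yeast, a strain altered in DNA damage repair or cell cycle control. Growth inhibition is reported relative to vehicle.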

[3] = NCI Yeast Anticancer Drug Screen. Data for the sgs1 mgt1 strain (AID 161);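 also: 0% = growth of cultures given vehicle only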; conditions: S. cerevisiae sgs1 mgt1 strain, at 50.0 µM, active compounds read high
In short: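 Genetically altered yeast, compound exposure, growth inhibition relative to vehicle.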

[4] = NCI Yeast Anticancer Drug Screen. Data for the cln2 rad14 strain (AID 165);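 also: 0% = growth equal to vehicle treated cultures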; conditions: S. cerevisiae cln2 rad14 strain, at 50.0 µM, active compounds read high
In short: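 Test compounds were added to cln2 rad14 yeast cultures; inhibition of growth was then determined by comparison with vehicle treatment.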

[5] = NCI Yeast Anticancer Drug Screen. Data for the bub3 strain (AID 167); conditions: S. cerevisiae bub3 mutant strain, at 50.0 µM, active compounds read high
In short: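 Mutant yeast screening strain plus compound; vehicle-treated cultures serve as the 0% inhibition reference.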

[6] = NCI Yeast Anticancer Drug Screen. Data for the mlh1 rad18 strain (AID 175); conditions: S. cerevisiae mlh1 rad18 strain growth inhibition; at 50.0 µM; active compounds read high
In short: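 Inhibition values reflect reduced growth of mutant yeast versus vehicle-treated controls following compound exposure; the mutations affect DNA damage repair.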

Measured: growth inhibition

Cc1cccc(/C=C(\C#N)C(=O)c2ccccc2)c1
inactive: [1] -10.6% | [2] 15.3% | [3] -13.6% | [4] 5.75% | [5] -5.25% | [6] 21.2%

COC1N(C2C=CC(CO)O2)C(=O)NC(=O)C1(C)Br (stereo not given)
inactive: [1] -4.8% | [2] -18.1% | [3] 2.8% | [4] 2.75% | [5] -17.8% | [6] 15.8%

CC(C)OP(=O)(OC(C)C)C1C(P(=O)(OC(C)C)OC(C)C)C(F)(F)C1(F)F (stereo not given)
inactive: [1] 11.4% | [2] 10.9% | [3] -7.35% | [4] -2.65% | [5] -2% | [6] 14.3%

O=C1c2c(ccc3c2CCC3)CC12Cc1cc3c(cc1C2)CCC3
inactive: [1] -33.8% | [2] -32.5% | [3] -22.9% | [4] 10.9% | [5] -0.5% | [6] -15.2%

O=C1CCSSCCC(=O)Nc2ccccc2N1
inactive: [1] -36.4% | [2] -42.5% | [3] -14.8% | [4] -9.55% | [5] -18.1% | [6] -15.6%

O=C(Oc1ccco1)c1ccc([N+](=O)[O-])cc1
inactive: [1] 2.55% | [2] 0.6% | [3] -4.7% | [4] -17.2% | [5] 0.1% | [6] -9.8%

CCOC(=O)c1ccc(CS(=O)c2ccccc2)c([N+](=O)[O-])c1 (stereo not given)
inactive: [1] 14.7% | [2] -4.75% | [3] 20.6% | [4] 3.55% | [5] 58.1% | [6] 18.2%

O=C(CCCc1ccccc1)OCC(=O)c1ccc(-c2ccccc2)cc1
inactive: [1] 19.4% | [2] 6.45% | [3] 11.2% | [4] 3.45% | [5] 12.8% | [6] 14.6%

O=[N+]([O-])c1ccc2nc(Cl)n[n+]([O-])c2c1
active: [1] 88.7% | [2] 93% | [3] 91.5% | [4] 89.3% | [5] 91.1% | [6] 91.8%

Cc1cc(C)nc(NS(=O)(=O)c2ccc(Nc3c4ccccc4nc4c(C(=O)Nc5ccc(S(=O)(=O)Nc6cc(C)on6)cc5)cccc34)cc2)n1
inactive: [1] 28.8% | [2] 17.6% | [3] 32.2% | [4] 31.7% | [5] 11.4% | [6] 38.9%

O=c1nc(-c2ccccc2)scc1-c1ccccc1
inactive: [1] -1% | [2] -10.6% | [3] 3.4% | [4] 19.1% | [5] 10% | [6] -10.1%

Cc1cc(C(N)=O)c(C(N)=O)c(Cl)n1
inactive: [1] 2.35% | [2] -7.35% | [3] -3.2% | [4] -0.2% | [5] 9.05% | [6] -10.7%

CC(=O)OC1CC(c2ccccc2)N(C)C(c2ccccc2)C1 (stereo not given)
inactive: [1] 6.85% | [2] -8% | [3] 2.55% | [4] -7.9% | [5] -3.15% | [6] 10.6%

CC(O)C(=O)N(CCO)CCO (stereo not given)
inactive: [1] -5.4% | [2] -21.9% | [3] -13.4% | [4] -35.8% | [5] 3.5% | [6] 10.3%

OCC(O)C(O)C(O)C(O)C(O)[C@@H](O)c1nc2ccccc2[nH]1 (stereo not given in full)
inactive: [1] -9.2% | [2] -5.4% | [3] -12.3% | [4] -16.9% | [5] 50.1% | [6] 6.6%

N#CCCN(C1=NN(C(=O)CC(=O)Nc2ccccc2)C(c2ccccc2)C1)c1ccccc1Cl (stereo not given)
inactive: [1] -5.05% | [2] -3.9% | [3] -36% | [4] 27.9% | [5] -1.15% | [6] -9.2%

Cc1ccc(S(=O)(=O)CN2CCC(=O)c3ccccc32)cc1
inactive: [1] 20.4% | [2] 12.6% | [3] -6.4% | [4] 11.4% | [5] 15.4% | [6] 0.25%

COc1ccc2c(C)[n+]3ccc4cc(OC)c(OC)cc4c3cc2c1 (tested in a mixture with another compound)
inactive: [1] 21.5% | [2] 12.4% | [3] 22.9% | [4] -6.7% | [5] 22.5% | [6] 32.8%

COc1ccc2oc(=N)c(C(N)=S)cc2c1
inactive: [1] 28% | [2] 24.2% | [3] -3.45% | [4] 16.8% | [5] 7.9% | [6] -2.95%

CCCC1OC1(CC)C(=O)OCC(CC)(COC(=O)C1(CC)OC1CCC)COC(=O)C1(CC)OC1CCC (stereo not given)
inactive: [1] -7.4% | [2] -19.5% | [3] 1.25% | [4] -2.05% | [5] 4.35% | [6] 4%

NC1=NOC(=O)C1c1ccccc1 (stereo not given)
inactive: [1] -19.1% | [2] -45.3% | [3] -10.2% | [4] 2.55% | [5] -9.5% | [6] -19.8%

COc1ccc(N=Nc2c(C)nc(N)nc2C)cc1
inactive: [1] 2.1% | [2] 18% | [3] 8.05% | [4] -26.8% | [5] -14.3% | [6] 12.6%

Cc1ccc(F)c2[nH]c(-c3ccccc3)cc(=O)c12
inactive: [1] 14.9% | [2] 3.45% | [3] -1.2% | [4] -5.95% | [5] 8% | [6] 12%

NCCCn1[nH]c(=O)c2ncccc2c1=O
inactive: [1] -60.1% | [2] -28.8% | [3] -11.7% | [4] -91.5% | [5] -21.6% | [6] -18.7%

COc1ccc(C(C#N)NNC(=O)c2ccccc2O)cc1OC (stereo not given)
inactive: [1] 14.9% | [2] 0.85% | [3] 6.6% | [4] 4.2% | [5] 35.2% | [6] -18.9%

CN1C(=O)CC(c2cccc(C3CC(=O)N(C)C3=O)n2)C1=O (stereo not given)
inactive: [1] -18.6% | [2] -23.7% | [3] -17.6% | [4] -5.8% | [5] -11.7% | [6] -13.7%

C=CCOC(=O)Nc1ccc(S(=O)(=O)CC)cc1
inactive: [1] -0.95% | [2] 5.95% | [3] -4.55% | [4] -21.6% | [5] 22.8% | [6] -1.65%

CC[N+](C)(CC)CCl
inactive: [1] -49.2% | [2] -17.9% | [3] -20.8% | [4] -45.4% | [5] 7.6% | [6] -1.65%

Cc1ccc2c(CC(=O)O)cc(=O)oc2c1
inactive: [1] 7.35% | [2] -6.35% | [3] -7.95% | [4] 0.9% | [5] -0.3% | [6] -9.35%

CCCCCC/C(CC(=O)CCC(=O)NCCc1ccccc1)=N\NC(=O)c1ccc2ccccc2c1O
inactive: [1] 25% | [2] 20.2% | [3] 32.6% | [4] -49.2% | [5] 2.5% | [6] 45.5%

Cc1cnc2[nH]c(-c3ccc(Cl)cc3)cc(=O)c2c1
inactive: [1] -5.65% | [2] -21.6% | [3] -31.9% | [4] -31.4% | [5] -32% | [6] -52.1%

O=c1nc(NO)cnn1C1OC(CO)C(O)C1O (stereo not given)
inactive: [1] 13.7% | [2] -0.2% | [3] 16.4% | [4] -26.4% | [5] -11.8% | [6] 11.7%

CCOC(=O)Nc1cc2c(c(N)n1)N=C(c1ccc(Cl)cc1Cl)CN2
inactive: [1] 33.4% | [2] -29.5% | [3] 25.6% | [4] -5.1% | [5] -6% | [6] -8.45%

CCOC(OCC)c1ccccc1C
inactive: [1] 27.9% | [2] 9.3% | [3] 8.25% | [4] -36.5% | [5] 15.2% | [6] 20.4%

O=c1c2ccccc2nc2sc3nc4ccccc4c(=O)n3n12
inactive: [1] 4% | [2] -10.8% | [3] -8.85% | [4] -56% | [5] -4.2% | [6] -11.8%

Cc1cc2c(C(C)C)c(O)c(O)c(C=NCc3ccc(Br)cc3)c2c(O)c1-c1c(C)cc2c(C(C)C)c(O)c(O)c(C=NCc3ccc(Br)cc3)c2c1O
inactive: [1] -5.6% | [2] 1.6% | [3] 26.6% | [4] -22.1% | [5] -9.15% | [6] 27.8%

CCC(O)C(C)(C)N (stereo not given)
inactive: [1] 13.4% | [2] -7.8% | [3] 2.7% | [4] -6.45% | [5] 4.45% | [6] 0.4%

CO/N=C(\C([O-])=N\[n+]1cnn(CC(=O)OC(C)(C)C)c1)c1csc(NC(c2ccccc2)(c2ccccc2)c2ccccc2)n1
inactive: [1] 39.5% | [2] 0.75% | [3] 11.1% | [4] 8.3% | [5] 15.3% | [6] -10.1%

Oc1cccc2c1N1CCN2CC1
inactive: [1] -2.15% | [2] 2.55% | [3] 11.2% | [4] 4.85% | [5] 9.6% | [6] 10.3%

CCCCCC(CN(C)C)C(=O)CC(SCC)c1ccc(Cl)c(Cl)c1 (stereo not given)
active: [1] 99.5% | [2] 99.5% | [3] 99.5% | [4] 99.5% | [5] 99.2% | [6] 99.3%

Source: PubChem BioAssay (NCI)
